SMN2 splice up – SMN2 splice variant enhancement. HEK293 SMN2-luciferase splicing reporter, luminescence, 30-36 h. Potency, µM (top dose mostly 46.1 µM), for the others: at the top dose activity change, positive = activation, hits mostly activators. hit rate 2.8% among 210,000. AID 1458; further: % of control where 0% means no effect; nearly all actives have a fitted effect of over 55% in size
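HEK293 cells carry an SMN2 […]–luciferase reporter in which exon 7 inclusion puts luciferase in frame. Cells were plated 10-12 h before compound addition, then incubated 30-36 h at 37C. ONE-Glo luminescence was read; sodium butyrate at 4.5 mM final served as control.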
FLuc modulator – counter-screen for miR-21 project: firefly luciferase inhibitors or activators | P08659 | Potency, µM (doses to about 57.5 µM), without a hit: at the highest dose activity change, negative = inhibition, actives largely listed as inhibitors | hit rate 6.9% among 360,000 | purified FLuc, Km substrates, luminescence inhibition;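 further: plate controls were vehicle for no effect and reference inhibitor for full effect; nearly all actives have a fitted effect of over 55% in size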
Target sequence (P08659 whole entry, looked up): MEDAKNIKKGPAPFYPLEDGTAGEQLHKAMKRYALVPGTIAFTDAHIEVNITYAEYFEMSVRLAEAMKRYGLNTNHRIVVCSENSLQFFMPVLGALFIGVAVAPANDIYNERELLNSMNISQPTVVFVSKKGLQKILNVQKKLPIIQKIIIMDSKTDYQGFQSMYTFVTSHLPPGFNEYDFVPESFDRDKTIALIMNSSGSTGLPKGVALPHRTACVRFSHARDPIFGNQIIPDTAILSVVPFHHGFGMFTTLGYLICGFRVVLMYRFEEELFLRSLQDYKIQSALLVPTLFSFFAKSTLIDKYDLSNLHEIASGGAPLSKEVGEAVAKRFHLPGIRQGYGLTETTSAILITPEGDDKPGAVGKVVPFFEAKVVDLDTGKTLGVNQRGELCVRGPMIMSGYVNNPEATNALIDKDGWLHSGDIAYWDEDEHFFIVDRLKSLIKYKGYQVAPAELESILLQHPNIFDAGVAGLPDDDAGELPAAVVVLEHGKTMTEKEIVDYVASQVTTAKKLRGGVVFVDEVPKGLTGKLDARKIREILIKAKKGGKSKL
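Biochemical qHTS of compounds, final roughly 60 µM downward over six points, against 10 nM purified firefly luciferase using Km concentrations of substrates (10 uM D-luciferin, 10 uM ATP) in Tris acetate pH 7.5 buffer; luminescence output.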
ELG1 genotox – induces genotoxicity in HEK293T cells with luciferase-tagged ELG1. hit rate 1.3% among 330,000. Potency, µM (doses to about 46 µM), for the others: at the highest dose activity change, positive = activation, actives largely listed as activators. AID 504466. HEK293T ELG1-luciferase reporter, luminescence, 16 h; further: % of control where 0% means no effect; nearly all actives have a fitted effect of over 60% in size
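Genotoxicity was scored as increased ELG1-luciferase reporter signal, measured by ONE-Glo luminescence (30 min, room temperature). Compound or vehicle exposure of the HEK293T reporter cells lasted 16 hr at 37°C.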
Rab9 promoter act – activates the Rab9 promoter; Huh7 Rab9 promoter-luciferase reporter, luminescence, 24 h; hit rate 2.8% among 320,000; AID 485297; Potency, µM (series often up to 9.22 µM), without a hit: at the highest dose activation, negative = inhibition, most hits filed as activators; further: % of control where 0% means no effect; nearly all actives have a fitted effect of over 60% in size
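Cells were plated at 1500 per well in reduced-serum medium with 10% FBS and left 2 h. Compound in DMSO was then added for 24 h at 37 °C. Reporter signal was read by luminescence after 10 min with luciferase detection reagent.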
NPC1 promoter act – activates the NPC1 promoter; AID 485313; Potency, µM (doses to about 9.22 µM), for the others: top-dose activation, most hits filed as activators; Huh7 NPC1 promoter luciferase reporter, 24 h; hit rate 2.4% among 320,000; further: % of control where 0% means no effect; nearly all actives have a fitted effect of over 60% in size
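Luminescence from an NPC1 promoter-driven luciferase reporter in stably transfected Huh7 cells was measured after 24 h compound treatment at 37 °C, followed by 10 min ambient incubation with luciferase detection reagent.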
Starred values were filed as active, the others as inactive; ? = inconclusive; nt = not tested or not shown; [ ] = dose if it differs, or a comment. An excerpt weighted towards active compounds, which were near 7.4% of everything screened. The call rests on the fitted dose curve; in most records, active means well fitted curve in the direction sought with a large enough effect; inconclusive means small, poorly fitted or top-dose-only effect, or another doubt; inactive means no such curve, though single readings can be large; an effect the other way counts as inactive or inconclusive. Potency means the concentration at half of the fitted maximal effect.

SMILES	SMN2 splice up	FLuc modulator	ELG1 genotox	Rab9 promoter act	NPC1 promoter act
Cc1cccc(Nc2nnc(SCC(=O)NC(=O)CN3CCCC3=O)s2)c1	nt	9.5µM*	7%	-5%	-1%
CC(=O)N/N=C/c1c(C)[nH]n(-c2ccccc2)c1=O	-23%	-3%	-3%	5%	-2%
Cc1cc(C)cc(NC(=O)CCc2c(C)nn(-c3ccc(N4CCCCC4)nn3)c2C)c1	nt	4.8µM*	10%[9.26 µM]	?	?
O=C1CNC(=S)N1c1nc2ccccc2s1	nt	17µM*	?	?	?
Cc1ccc(SCCC(=O)N2CCC(C)CC2)cc1	?	13µM*	?	3.5µM*	4.5µM*
CCn1nc(C)c(CCN(C)C(=O)Nc2cccc(Cl)c2C)c1C	nt	-6%	nt	nt	nt
Cc1ccccc1C(=O)NCCCc1ccccc1	13µM*	?	11%	29%	24%
CCCCn1cnc2sc(-c3ccccc3)cc2c1=O	24%	5.4µM*	?	1.6µM*	1.4µM*
Cc1ccc([N+](=O)[O-])cc1NC(=O)c1ccc(C(C)(C)C)cc1	8%	?	-10%	0%	-4%
CCCc1ccc(Oc2cc(Cl)nc(N)n2)cc1	-3%[1.84 µM]	-5%	10%	?	4%
COc1ccccc1NC(=O)Cn1c(=O)n(-c2cccc(C)c2)c(=O)c2c1c1cc(C)ccc1n2C	nt	4%	nt	nt	nt
COC(=O)c1ccccc1NC(=O)CCCn1c(=O)c2cccn2c2cccnc21	nt	-10%	nt	nt	nt
COc1ncc2nc(-c3cccs3)c(=O)n(-c3ccccc3)c2n1	2%	nt	nt	nt	nt
COc1ccc(OCC(=O)Nc2ccc(C)cc2)cc1	9%	?	18%	3%	-2%
CC(=O)/C=C/n1c(=S)oc2ccccc21	-10%[1.84 µM]	5.4µM*	-11%	-41%	-36%
Cc1ccc(-n2c(SCC(=O)Nc3c(C)cccc3C)nc(O)c(C)c2=O)cc1	-14%	3%	nt	nt	nt
N#Cc1ccc2c(c1)C[C@]1(c3ccsc3)OC3=C(C(=O)OC4(CCCCC4)C3)C2O1	nt	?	nt	-8%[1.84 µM]	-1%[1.84 µM]
COc1ccccc1NC(=O)Nc1ccc(C(N)=O)cc1	?	?	14%	?	18%
Oc1cccc2ccc(/C=C/c3c(F)cccc3Cl)nc12	25µM*	3µM*	15µM*	4µM*	?
COc1ccc(C(=O)Cn2nnc(-c3cccs3)n2)cc1	-6%	9.5µM*	3%	2.8µM*	?
COc1ccc(NC(=O)C2=C(C)Nc3ncnn3C2c2sccc2C)cc1 (stereo not given)	nt	2%	nt	nt	nt
O=C1NC(=O)/C(=C\c2ccc(OCc3cnc(Cl)s3)cc2)S1	15%	?	6%	-3%	17%
COc1ccc(-c2nnc(-c3ccccc3O)o2)cc1	nt	2.4µM*	?	?	?
CC(=O)Nc1ccc(NC(=O)c2cccc3ccccc23)cc1	nt	2%	-23%	-5%	-4%
Cc1ccc(C(=O)N/N=C\c2cccnc2)s1	nt	6.7µM*	?	?	24%
SMILES	SMN2 splice up	FLuc modulator	ELG1 genotox	Rab9 promoter act	NPC1 promoter act
O=c1cc(-c2ccc(C(F)(F)F)cc2)oc2ccccc12	nt	nt	0%	nt	nt
Cc1ccc2nc(-c3ccc(C)o3)c(Nc3ccc4c(c3)OCCO4)n2c1	8.9µM*	21µM*	nt	nt	nt
CN(Cc1cn(-c2ccccc2)nc1-c1ccc(F)cc1)C(=O)CCC(=O)O	14%	12µM*	4%	-3%	-2%
OC1c2ccccc2-c2nc3ccccc3cc21 (stereo not given)	14µM*	nt	nt	nt	nt
Cc1cc(C(=O)COC(=O)C2=NN(c3ccccc3)C(=O)CC2)c(C)n1CC(F)(F)F	-1%	-16%	3%	1%	-2%
O=C(Nc1ccc2nc(SCCOc3ccccc3Cl)sc2c1)c1cccs1	nt	-2%	nt	nt	nt
O=C(CCS(=O)(=O)c1ccc(Br)cc1)N1CCN(c2ccccc2)CC1	5%	1%	-1%	-3%	-1%
COc1ccc2oc(=O)cc(CN3CCN(c4ccc(F)cc4)CC3)c2c1	-14%	-8%	nt	nt	nt
CC(=O)Nc1cccc(/C(C)=N/NC(=O)c2ccc3c(c2)OCO3)c1	11µM*	6µM*	?	?	28%
COc1cccc(-c2nnc(-c3ccccc3[N+](=O)[O-])o2)c1	nt	9.5µM*	?	4µM*	?
Cc1ccc(Cl)cc1NC(=O)C1CCN(c2nc3ccccc3n3cccc23)CC1	nt	-13%	nt	nt	nt
CC[C@]1(O)C[C@@H]2CN(CCc3c([nH]c4ccccc34)[C@@](C(=O)OC)(c3cc4c(cc3OC)N(C)C3[C@]45CCN4CC=C[C@](CC)(C45)[C@@H](OC(C)=O)[C@]3(O)C(=O)OC)C2)C1 (stereo not given in full)	-28%	nt	nt	nt	nt
O=c1c2[nH]c3ccccc3c2ncn1CCC1=CCCCC1	24%	1%	12%	?	2.5µM*
C[C@@H]1OC(Nc2ccc(N=Nc3ccccc3)cc2)[C@H](O)[C@H](O)[C@H]1O (stereo not given in full)	nt	24µM*	11%	?	?
Cc1ccc(Cn2nnc3c(=O)[nH]c(C4CCCN(S(=O)(=O)c5ccccc5)C4)nc32)cc1 (stereo not given)	-18%	-1%	21µM*	24%	13%
COc1ccc(-n2ncc(C(=O)N3CCc4ccccc4C3)c2C2CCN(C(=O)OC(C)(C)C)CC2)cc1	nt	1%	nt	nt	nt
COC(=O)c1sc2nc(C)cc(C)c2c1N	nt	?	7%	17%	0%
O=C(CSc1nc2c([nH]c3ccccc32)c(=O)n1-c1cccc(C(F)(F)F)c1)N1CCc2ccccc21	nt	-1%	nt	nt	nt
Cc1cc(C(=O)O/N=C(\N)c2ccncc2)ccc1[N+](=O)[O-]	nt	17µM*	?	3.2µM*	?
CCCOc1ccc(C2Nc3cccc4cccc(c34)N2)cc1	nt	11µM*	4%	4%	20%
O=C(Nc1ccc(S(=O)(=O)N2CCOCC2)cc1)c1ccco1	-8%	5%	3%	-7%	-3%
COc1ccc(Br)cc1/C=N/Nc1cccc(C(=O)O)c1	11µM*	21µM*	?	1.6µM*	3.2µM*
COCCn1c(=O)cnc2cnc(N3CCNCC3)nc21	-11%	nt	nt	nt	nt
Cc1ccc(OCC(=O)Nc2cccc3ccc(C)nc23)c(C)c1	1%	0%	nt	nt	nt
COCCn1c(C)cc(C(=O)COC(=O)c2c(C)nn(Cc3ccccc3)c2C)c1C	nt	?	-5%	-18%	-5%
SMILES	SMN2 splice up	FLuc modulator	ELG1 genotox	Rab9 promoter act	NPC1 promoter act
Cc1nn(-c2ccccc2)c(C)c1CN	nt	-1%	2%	-10%	-3%
CCOC(=O)CNC(=O)CSc1cn(CC(=O)N2CCCCCC2)c2ccccc12	nt	-2%	nt	nt	nt
Cc1ccc(Cl)c(OCC(=O)Nc2cccnc2)c1	nt	15µM*	?	8%	?
Cc1oc(C(=O)O)cc1COc1ccc2c3c(c(=O)oc2c1C)CCC3	?	27µM*	?	?	19%
CCCCCc1ccc(-c2ccc(OC)cc2)nc1	nt	?	-13%	-9%	0%
COc1ccc(OC)c2sc(N3CCCCC3)nc12	?	19µM*	18µM*	21%	29%
CC(Nc1ccc2c(c1)OCCO2)C(=O)N1CCc2ccccc21 (stereo not given)	16%	27µM*	12%	29%	10%

Screening results (PubChem)
